Results from PubChem BioAssay AID1347417 (National Center for Advancing Translational Sciences (NCATS), 2020).
The campaign covered roughly 120,000 compounds. About 5,300 (4.4%) were called active. About 22% were inconclusive and are not listed. Calls follow the shape of the dose curve; as a rule, active = well fitted inhibition curve with a large enough effect; inconclusive = small, poorly fitted or top-dose-only effect; inactive = no such curve, though single readings can be large or run the other way. The entries come from a sample that favours actives as a whole. Entries that show only a call come without a potency.

Test: qHTS Primary assay for Inhibitors of Plasmodium falciparum Dd2 growth in vitro; also: nearly all actives have a fitted effect of over 65% in size
Settings: P. falciparum Dd2 growth, SYBR Green, 72 h; series mostly up to 28.9 µM
Procedure, shortened: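 Readout: SYBR Green fluorescence, 485 nm excitation, 535 nm emission, after ~16 h lysis at 37C. Before that, Dd2-infected red cells (2.5% hematocrit) grew 72 h with compound, 29 uM top final concentration.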
Potency is read from the fitted curve at half-maximal effect.

Row | Compound | Potency
1 | COCc1nc2nccc(-c3ccccc3)n2n1 | inactive
2 | CCOc1ccc(NC(=O)CN2CCN(CC(=O)Nc3ccc(OC)cc3)CC2)cc1 | inactive
3 | O=C(Nc1ccc(F)cc1F)N1CCC2(CC1)SCC(=O)N2c1ccc(Cl)cc1 | inactive
4 | Cc1nn2c(c1-c1ccccc1-c1ccccc1)N(CC1CC1)CCC2 | 0.316 µM (active)
5 | CCn1nccc1C(=O)N1CCn2nnc(CCC(=O)NCc3ccccc3)c2C1 | inactive
6 | CC(C)CCN(C(=O)Nc1ccc(Cl)c(Cl)c1)C(C)c1cccs1 (configuration not stated) | 10 µM (active)
7 | O=C(Cc1ccc(F)cc1)N1CCCC(c2nn(-c3ccc(Cl)cc3)c(=O)[nH]2)C1 (configuration not stated) | inactive
8 | O=C(Cn1ccn2nc(-c3ccccc3)c(CO)c2c1=O)Nc1cc(F)ccc1Cl | inactive
9 | Cc1ccc([C@@H]2CN(C(=O)c3ccco3)[C@@H]3C4CCN(CC4)[C@@H]32)cc1 | inactive
10 | O=C(CSc1nc(=O)[nH]c2c1CCCC2)Nc1cc(C(F)(F)F)ccc1Cl | inactive
11 | CC(C)CC(=O)NCC(c1ccc2c(c1)OCO2)N1CCN(c2ccc(F)cc2)CC1 (configuration not stated) | 10 µM (active)
12 | COc1ccc(-c2nc3c(c(SCC(=O)Nc4ccc(C(=O)O)cc4)n2)Cc2ccccc2O3)cc1 | inactive
13 | COc1ccc(N2CC(c3noc(-c4ccc(C(C)(C)C)cc4)n3)CC2=O)cc1 (configuration not stated) | inactive
14 | CCOc1ccc(-n2nc3ccc(NC(=O)c4ccc(OC)c(Cl)c4)cc3n2)cc1 | inactive
15 | COc1ccc(-c2cc(N3CCCN(C(=O)c4ccc(OC)cc4C)CC3)n[nH]2)cc1 | inactive
16 | COc1ccccc1C(=O)N1CCC(c2n[nH]c(=O)n2-c2ccc(C)cc2)CC1 | inactive

Row | Compound | Potency
17 | CC(=O)N1CCCC(c2nn(-c3ccccc3)c(=O)[nH]2)C1 (configuration not stated) | inactive
18 | O=C(N[C@@H]1CN[C@H](CO)C1)c1ccncc1 | inactive
19 | O=C(NCc1ccc(F)cc1)N1CCC(n2cnnc2C2CC2)C1 (configuration not stated) | inactive
20 | Cc1cccc(C(=O)N2C[C@@H](Oc3cccnc3)C[C@H]2C(=O)N2CCCC2)c1 | inactive
21 | CN1CCCCCCN(C(=O)C2CCOCC2)[C@H]2CCC[C@H]2C1=O | inactive
22 | CC(C)OC(=O)c1ccc(NC(=O)Cn2nc3c(cc2=O)CCCCC3)cc1 | inactive
23 | O=C(O)CN1CC2(CCC1=O)CCN(C(=O)C1CNC(=O)C1)CC2 (configuration not stated) | inactive
24 | Cc1nc(-c2c3n(c(=O)n(Cc4ccc(Br)cc4)c2=O)CCCCC3)no1 | inactive
25 | CN1CCN(Cc2ccc(Nc3ncc(-c4cccnc4)c4c3OCC4)cc2)CC1 | 10 µM (active)
26 | O=C(NCCC1CCN(C(=O)Nc2ccccc2F)CC1)c1ccccc1 | inactive
27 | CC(C)C[C@@H]1N[C@H](C(=O)NCc2ccc(F)cc2)Cc2cn(C)c3cccc1c23 | 14.1 µM (active)
28 | CC(C)c1ccc(NC(=O)c2ccc3c(O)c(S(=O)(=O)c4ccccc4)c(=O)[nH]c3c2)cc1 | 11.2 µM (active)
29 | Cc1cccc(-c2noc(CCC(=O)N[C@H]3CC[C@H]3NC3CCCC3)n2)c1 | inactive
30 | Cc1nc(N)nc(C)c1CC(=O)N1CCC2(CC1)OCCCC2O (configuration not stated) | inactive
31 | c1ncc(CN2CCn3c(nnc3C3CCCNC3)C2)s1 (configuration not stated) | inactive
32 | COc1ccc(N2CCN(CCCNC(=O)C3(CCO)CC34CCOCC4)CC2)cc1 (configuration not stated) | inactive
